Measured values as given in PubChem BioAssay (Tox21).
Inconclusive results are not listed. The source made the active and inactive calls. The call rests on the fitted dose curve; in most records, active means well fitted activation curve with a large enough effect in the signal ratio in the repeat runs, with a control signal flat (not every such curve was filed as active); inconclusive means weak or mixed curves; inactive means flat fitted curve, though single readings scatter; the % refers to the signal ratio.

Assay: qHTS assay for small molecule activators of the heat shock response signaling pathway (AID 743210)
Conditions: HeLa HSE-bla reporter, beta-lactamase ratio, 5 h; series mostly up to 62.6 µM; activation: at the top concentration
Excerpt: U.S. Tox21 Program National Center for Advancing Translational Sciences [NCATS] NIH Chemical Genomics Center [NCGC] U.S. Environmental Protection Agency [EPA] National Institutes of Environmental Health Sciences [NIEHS] National Toxicology Program [NTP] U.S. Food and Drug Administration [FDA] Tox21 Assay Overview: Various chemicals, environmental and physiological stress conditions may lead to the activation of heat shock response/ unfolded protein response (HSR/UPR). There are three heat shock transcription factors (HSFs) (HSF-1, -2, and -4) mediating transcriptional regulation of the human HSR. To identify the compounds that activate HSR signaling, HSE-bla HeLa cell line (Invitrogen, Carlsbad, CA, USA) containing a beta-lactamase reporter gene under the control of the heat shock response elements was used to screen the Tox21 10K compound library.
Tox21 Assay Protocol Summary: The CellSensor HSE-bla HeLa cells (Invitrogen, Carlsbad, CA, USA) were dispensed at 1500 cells/6uL/well into 1536-well black wall/clear bottom plates using a Multidrop combi (Thermo Fisher Scientific, Waltham, MA) dispenser. After the assay plates were incubated at 37 C and 5% CO2 overnight, 23 nL of compounds dissolved in DMSO, positive controls or DMSO only was transferred to the assay plate by a Pintool station (Kalypsys, San Diego, CA). The plates were incubated at 37 C for 5 h. After 1 uL of LiveBLAzerTM B/G FRET substrate was added using a Flying Reagent Dispenser (Beckman Coulter, Indianapolis, IN, USA), the plates were incubated at room temperature for 2.5 h, and fluorescence intensity was measured by an Envision plate reader (PerkinElmer, Shelton, CT).
On the % scale 0 is the no-effect control and ±100 the full control effect.

Row | SMILES | activation
1 | CC(C)=CCN1CC[C@@]2(C)c3cc(O)ccc3C[C@@H]1[C@@H]2C | -0.105% [at 81.1 µM] (inactive)
2 | Cc1cc2c3c(c1)C(c1ccccc1)=N[C@@H](NC(=O)c1ccncc1)C(=O)N3CC2 | -0.11% (inactive)
3 | BrCCCBr | -0.0569% [at 81.1 µM] (inactive)
4 | COc1cnc(OC)n2nc(NS(=O)(=O)c3c(OCC(F)F)cccc3C(F)(F)F)nc12 | -0.413% (inactive)
5 | Nc1cc(Cl)ccc1Cl | -0.234% (inactive)
6 | O=Cc1ccccc1 | -0.719% [at 81.1 µM] (inactive)
7 | CC[C@]1(O)CC[C@H]2[C@@H]3CCC4=CCCC[C@@H]4[C@H]3CC[C@@]21C | 0.827% (inactive)
8 | CN1CCc2cc(Cl)c(O)cc2[C@H]2c3ccccc3CC[C@@H]21 | -0.891% (inactive)
9 | N#CCCl | -0.824% [at 81.1 µM] (inactive)
10 | C=Cc1cccc(CCl)c1 | -0.0858% [at 81.1 µM] (inactive)
11 | CC(Cc1ccccc1)N(C)Cc1ccco1 (stereo not given) | -0.1% (inactive)
12 | Nc1nc(N)nc(Cl)n1 | -1.4% (inactive)
13 | COc1ccc2[nH]cc(CCN(C(C)C)C(C)C)c2c1 | 0.783% [at 81.1 µM] (inactive)
14 | Clc1c(Cl)c(Cl)c(Cl)c(Cl)c1Cl | -2.21% [at 5.95 µM] (inactive)
15 | CCC(C)Br (stereo not given) | -0.898% [at 81.1 µM] (inactive)
16 | CCNS(=O)(=O)C(F)(F)C(F)(F)C(F)(F)C(F)(F)C(F)(F)C(F)(F)C(F)(F)C(F)(F)F | 1.69% (inactive)
17 | Brc1ccc(Oc2ccc(Br)cc2Br)c(Br)c1 | 2.6% (inactive)
18 | CSC(C)(C)/C=N/O | -0.233% (inactive)
19 | FC(F)C(F)(F)OCC(Cn1cncn1)c1ccc(Cl)cc1Cl (stereo not given) | 2.95% (inactive)
20 | O=C(Cl)c1ccccc1F | -0.546% (inactive)

Row | SMILES | activation
21 | COC(=O)c1cc(Oc2ccc(Cl)cc2Cl)ccc1[N+](=O)[O-] | 2.11% (inactive)
22 | CCCCN(CCCC)C(=S)[S-].CCCCN(CCCC)C(=S)[S-].[Ni+2] | 4.16% (inactive)
23 | CCO/N=C(\CC)C1=C(O)CC(c2c(C)cc(C)cc2C)CC1=O (stereo not given) | -2.41% (inactive)
24 | CC(C)N(C(=O)SC/C(Cl)=C/Cl)C(C)C | 0.639% [at 81.1 µM] (inactive)
25 | NC1CCC(CC2CCC(N)CC2)CC1 (stereo not given) | -0.183% (inactive)
26 | CC(Cc1ccc2c(c1)OCO2)NO (stereo not given) | -0.477% [at 81.1 µM] (inactive)
27 | CC(C)(C)c1ccc(OP(=O)(Oc2ccccc2)Oc2ccccc2)cc1 | 3.81% [at 81.1 µM] (inactive)
28 | COc1ccc2c(c1OC)C(=O)O[C@@H]2[C@H]1c2cc3c(cc2CCN1C)OCO3 | -0.156% (inactive)
29 | O=c1[nH]c(Cl)c(Cl)cc1Cl | -0.0981% (inactive)
30 | CCN(CC)CCN1C(=O)CN=C(c2ccccc2F)c2cc(Cl)ccc21 | 0.196% (inactive)
31 | ClC(Cl)C(Cl)(Cl)Cl | -0.267% (inactive)
32 | CC(Cc1ccc(OCC(=O)O)cc1)NCC(O)c1csc(C(F)(F)F)n1 (stereo not given) | 0.34% (inactive)
33 | N#Cc1c[nH]cc1-c1cccc2c1OC(F)(F)O2 | -0.595% (inactive)
34 | CCC1COC(Cn2cncn2)(c2ccc(Cl)cc2Cl)O1 (stereo not given) | -1.05% (inactive)
35 | O=[N+]([O-])c1ccc(Cl)c(Cl)c1Cl | -0.0289% (inactive)
36 | Cc1c([N+](=O)[O-])cc2c(c1[N+](=O)[O-])C(C)(C)CC2(C)C | -0.969% (inactive)
37 | O=C1C[C@@H]2OCC=C3CN4CC[C@]56c7ccccc7N1[C@H]5[C@H]2[C@H]3C[C@H]46 | -0.573% (inactive)
38 | CSC(=O)c1c(C(F)F)nc(C(F)(F)F)c(C(=O)SC)c1CC(C)C | 1.87% (inactive)
39 | O=C(CCCCl)c1ccc(F)cc1 | 1.57% (inactive)
40 | Clc1cc(Cl)c(-c2cc(Cl)c(Cl)cc2Cl)cc1Cl | 0.0173% (inactive)
